Inconclusive results are not listed. Calls of active or inactive are those of the source. Unless noted, calls follow the shape of the dose curve; as a rule, active = well fitted curve in the direction sought with a large enough effect in the repeat runs; inconclusive = weak or mixed curves; inactive = no such curve, though single readings can be large; an effect the other way counts as inactive or inconclusive.
What was measured:
[1] = qHTS assay to identify small molecule agonists of the hypoxia (HIF-1) signaling pathway (AID 1224846; active = well fitted activation curve with a large enough effect in the signal ratio in the repeat runs, not every such curve was filed as active; the % refers to the signal ratio)
Method in brief: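 Agonist mode reporter screen. ME-180 cells stably expressing bla under HRE control received test compounds in DMSO for 17 hrs (37C, 5% CO2), and beta-lactamase activity was then detected with the CCF4-AM FRET substrate.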

[2] = qHTS assay to identify small molecule agonists of H2AX - cell viability counter screen (AID 1224847; calls by dose curve; also: top concentration of the series differs between compounds; nearly all actives have a fitted effect of over 30% in size)
Method in brief: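 Quantitative HTS viability measurement: CHO-K1 wild-type cells in serum (10% FBS) medium, short 3 hr drug exposure at 37C with 0.76% DMSO, CellTiter-Glo luminescent detection.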

[3] = qHTS assay to identify small molecule antagonists of the estrogen related receptor (ERR) signaling pathway from Tox21 library (AID 1224848); also: nearly all actives have a fitted effect of over 50% in size
Method in brief: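 Compounds dissolved in DMSO are pin-transferred onto ERR reporter cells (2,000 per well) that have settled for 6 h at 37 C. Plates then incubate 18 h at 37 C before ONE-Glo luciferase reagent and a luminescence read 30 min later.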

[4] = qHTS assay to identify small molecule agonists of the estrogen related receptor (ERR) signaling pathway from Tox21 library (AID 1224849; calls by dose curve; also: nearly all actives have a fitted effect of over 15% in size); conditions: ERR reporter cell line, ONE-Glo luciferase, 18 h; at 92.4 µM (top of the series) unless noted
Method in brief: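 Quantitative HTS in agonist format: NTP ERR cell line, compounds transferred in DMSO after 6 h plating, 18 h incubation at 37 C, ONE-Glo luminescence endpoint.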

[5] = qHTS RealTime-Glo MT Cell Viability Assay in HepG2 cells - 24 hour (AID 1224867); also: nearly all actives have a fitted effect of over 50% in size
Method in brief: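 Cell number in HepG2 cultures estimated from NanoLuc luminescence generated by metabolic reduction of a prosubstrate by living cells. The homogeneous, nonlytic format allowed repeated reads at 0, 8, 16, 24, 32 and 40 h of compound exposure.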

[6] = qHTS RealTime-Glo MT Cell Viability Assay in HEK293 cells - 32 hour (AID 1224868); also: top concentration of the series differs between compounds; nearly all actives have a fitted effect of over 50% in size
Method in brief: (§1)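 Homogeneous bioluminescent viability format in HEK293 cells (600 cells/well). Following 5 h at 37 C/5% CO2, 23 nL compound was pintooled; the signal was measured repeatedly during 40 h incubation.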

[7] = A CellTox Green Cytotoxicity Assay to monitor cytotoxicity in HEK293 cells - 0 hour (AID 1224869); also: nearly all actives have a fitted effect of over 50% in size
Method in brief: (§2)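 Dead-cell fluorescence measured kinetically: asymmetric cyanine dye, HEK293, 600 cells/well, 5 h settle, 23 nL cpd/DMSO, 37 C, reads 0–40 h every 8 h.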

[8] = qHTS RealTime-Glo MT Cell Viability Assay in HepG2 cells - 40 hour (AID 1224870); also: nearly all actives have a fitted effect of over 50% in size
Method in brief: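 HepG2 cells (600/well) mixed with RealTime-Glo MT reagent, settled 5 h at 37 C/5% CO2 before compound addition. Nonlytic NanoLuc luminescence from viable-cell prosubstrate reduction read repeatedly during 40 h treatment at 37 C.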

[9] = A CellTox Green Cytotoxicity Assay to monitor cytotoxicity in HEK293 cells - 40 hour (AID 1224871); also: nearly all actives have a fitted effect of over 45% in size
Method in brief: as §2

[10] = qHTS RealTime-Glo MT Cell Viability Assay in HEK293 cells - 16 hour (AID 1224872)
Method in brief: as §1
% is scaled to controls: 0 for no effect and ±100 for the full control effect.

CCCCCCCCOS(=O)(=O)O
inactive: outcome [1] | Potency [2] | Potency [3] | activity change, positive = activation [4] 6.25% | outcome [5] | Potency [6] | outcome [7] | outcome [8] | Potency [9] | Potency [10]

C=C(C)C(=O)OCc1ccccc1
inactive: outcome [1] | Potency [2] | Potency [3] | activity change, positive = activation [4] 1.9% | outcome [5] | Potency [6] | outcome [7] | outcome [8] | Potency [9] | Potency [10]

CC(=C(CCOC(=O)C(C)C)SSC(CCOC(=O)C(C)C)=C(C)N(C=O)Cc1cnc(C)nc1N)N(C=O)Cc1cnc(C)nc1N
inactive: outcome [1] | Potency [2] | Potency [3] | activity change, positive = activation [4] 0.537% [at 42.5 µM] | outcome [5] | Potency [6] | outcome [7] | outcome [8] | Potency [9] | Potency [10]

CCO[Si](CCCS)(OCC)OCC
inactive: outcome [1] | Potency [2] | Potency [3] | activity change, positive = activation [4] 5.01% | outcome [5] | Potency [6] | outcome [7] | outcome [8] | Potency [9]

N#Cc1ccc(C(=O)O)cc1
inactive: outcome [1] | Potency [2] | Potency [3] | activity change, positive = activation [4] 1.83% | outcome [5] | Potency [6] | outcome [7] | outcome [8] | Potency [9] | Potency [10]

CCCCCCOC(=O)CC
inactive: outcome [1] | Potency [2] | Potency [3] | activity change, positive = activation [4] -0.0388% | outcome [5] | Potency [6] | outcome [7] | outcome [8] | Potency [9] | Potency [10]

CCCCCCCCCCl
inactive: outcome [1] | Potency [2] | Potency [3] | activity change, positive = activation [4] 2.84% | outcome [5] | Potency [6] | outcome [7] | outcome [8] | Potency [9] | Potency [10]

CC(C)CCCCOC(=O)c1ccccc1C(=O)OCCCCC(C)C
inactive: outcome [1] | Potency [2] | Potency [3] | activity change, positive = activation [4] -6.44% | outcome [5] | Potency [6] | outcome [7] | outcome [8] | Potency [9] | Potency [10]

O=S(=O)(O)CCN1CCN(CCO)CC1
inactive: outcome [1] | Potency [2] | Potency [3] | activity change, positive = activation [4] 9.7% | outcome [5] | Potency [6] | outcome [7] | outcome [8] | Potency [9] | Potency [10]

CCc1ccc(C=O)cc1
inactive: outcome [1] | Potency [2] | Potency [3] | activity change, positive = activation [4] 5.25% | outcome [5] | Potency [6] | outcome [7] | outcome [8] | Potency [9] | Potency [10]

N[C@@H](CCC(=O)Nc1ccc([N+](=O)[O-])cc1)C(=O)O
inactive: outcome [1] | Potency [2] | Potency [3] | activity change, positive = activation [4] -15.8% | outcome [5] | Potency [6] | outcome [7] | outcome [8] | Potency [9] | Potency [10]

Cc1cc(Cl)c(C)cc1Cl
inactive: outcome [1] | Potency [2] | Potency [3] | activity change, positive = activation [4] -5.35% | outcome [5] | Potency [6] | outcome [7] | outcome [8] | Potency [9] | Potency [10]

CC(C)CC(=O)O
inactive: outcome [1] | Potency [2] | Potency [3] | activity change, positive = activation [4] 4.14% | outcome [5] | Potency [6] | outcome [7] | outcome [8] | Potency [9] | Potency [10]

Nc1ccc([N+](=O)[O-])c(N)c1
inactive: outcome [1] | Potency [2] | Potency [3] | activity change, positive = activation [4] 5.15% | outcome [5] | Potency [6] | outcome [7] | outcome [8] | Potency [9] | Potency [10]

Cc1c(I)c(=O)n(-c2ccccc2)n1C
inactive: outcome [1] | Potency [2] | Potency [3] | activity change, positive = activation [4] 2.79% [at 42.5 µM] | outcome [5] | Potency [6] | outcome [7] | outcome [8] | Potency [9] | Potency [10]

Cc1ccccc1N=O
inactive: outcome [1] | Potency [2] | Potency [3] | activity change, positive = activation [4] 6.56% | outcome [5] | Potency [6] | outcome [7] | outcome [8] | Potency [9] | Potency [10]

Cc1cccc(C)c1NC(=O)c1ccccc1C(=O)O
inactive: outcome [1] | Potency [2] | Potency [3] | activity change, positive = activation [4] 2.58% [at 42.5 µM] | outcome [5] | Potency [6] | outcome [7] | outcome [8] | Potency [9] | Potency [10]

CCOc1cc(NC(C)=O)ccc1C(=O)OC
inactive: outcome [1] | Potency [2] | Potency [3] | activity change, positive = activation [4] -6.13% [at 42.5 µM] | outcome [5] | Potency [6] | outcome [7] | outcome [8] | Potency [9] | Potency [10]

COP(=O)(OC)OC(c1ccc(Cl)cc1)P(=O)(OC)OC (centres undefined)
inactive: outcome [1] | Potency [2] | Potency [3] | activity change, positive = activation [4] 1.9% [at 42.5 µM] | outcome [5] | Potency [6] | outcome [7] | outcome [8] | Potency [9] | Potency [10]

CC/C=C\CC1=C(C)CCC1=O
inactive: outcome [1] | Potency [2] | Potency [3] | activity change, positive = activation [4] -10.1% | outcome [5] | Potency [6] | outcome [7] | outcome [8] | Potency [9] | Potency [10]

From PubChem BioAssay (Tox21)
